# Screening results as filed in PubChem BioAssay.
# MCF10A rereplic – A quantitative high throughput screen for small molecules that induce DNA re-replication in MCF 10a normal breast cells; MCF 10A DNA re-replication, Hoechst nuclear intensity, 48 h; Potency, µM (top dose mostly 46.1 µM), inactives show at the top dose activity, positive = re-replication, actives largely listed as activators; 2.9% of 350,000 active; AID 624296, 2012; also: % of control where 0% means no effect; nearly all actives have a fitted effect of over 50% in size
# KB-3-1 cytotox – qHTS assay for MDR1-selective chemotherapeutics: Primary screen using the parental adenocarcinoma cell KB-3-1; KB-3-1 viability, CellTiter-Glo ATP luminescence, 72 h; Potency, µM (titrated, usually from 46.1 µM), usual class: cytotoxic; 1.4% of 400,000 active; also: % is scaled to controls: 0 for no effect and ±100 for the full control effect; nearly all actives have a fitted effect of over 60% in size
#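 Screening of KB-3-1 cells (DMEM, 10% FBS, phenol-red free) ran from lowest to highest compound concentration; after 72 h at 37 °C viability was read luminescently and curves fitted.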
# KB-V1 cytotox – qHTS assay for MDR1-selective chemotherapeutics: Primary screen using the drug-selected MDR subline cells KB-V1 | KB-V1 MDR cells viability, CellTiter-Glo, 72 h | AID 1347076, 2019 | Potency, µM (doses to about 46.1 µM), hits mostly cytotoxic | 3.4% of 400,000 active; also: % is scaled to controls: 0 for no effect and ±100 for the full control effect; nearly all actives have a fitted effect of over 60% in size
#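 KB-V1 MDR subline cells in DMEM (phenol-red free, 10% FBS) exposed to compounds in qHTS concentration series for 72 h at 37 degrees C. Viability read by CellTiter-Glo luminescence; concentration-effect curves fitted after normalization and correction.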
# SW480 rerep – A quantitative high throughput screen for small molecules that induce DNA re-replication in SW480 colon adenocarcinoma cells; SW480 DNA re-replication, Hoechst DNA content imaging, 48 h; Potency, µM (titrated, usually from 46.1 µM), inactives show at the highest dose re-replication activation, hits mostly activators; 1.8% of 340,000 active; AID 624297, 2012; also: % of control where 0% means no effect; nearly all actives have a fitted effect of over 55% in size
#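 First, 250 cells per well were seeded. Next, compound or vehicle (23 nL) was pinned in, plates sat 48 hr at 37 C. Finally Hoechst was added for 40 min before fluorescence scanning.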
# ELG1 repair inh – qHTS screen for small molecules that inhibit ELG1-dependent DNA repair in human embryonic kidney (HEK293T) cells expressing luciferase-tagged ELG1; HEK293T ELG1-luciferase reporter, luminescence, 16 h; DNA damage induced by 5-fluorouridine; Potency, µM (doses to about 46.1 µM), without a hit: top-dose activity change, negative = inhibition, usual class: inhibitors; 2.3% of 330,000 active; also: % is scaled to controls: 0 for no effect and ±100 for the full control effect; nearly all actives have a fitted effect of over 55% in size
#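 In this reporter screen, reduction of luminescence relative to DMSO vehicle indicated activity. Compounds and 5-fluorouridine were added together to 2,000 cells per well, incubated for 16 hr at 37 °C, then developed with ONE-Glo.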
# * = called active by the depositor; i = inactive; u = inconclusive; x = not tested or not shown; ! = not confirmed by another sample; [ ] = another dose, or the depositor's remark. The list is not random: actives were taken first. Their share in the collection is about 8.1%. Calls follow the shape of the dose curve; as a rule, active = well fitted curve in the direction sought with a large enough effect; inconclusive = small, poorly fitted or top-dose-only effect, or another doubt; inactive = no such curve, though single readings can be large; an effect the other way counts as inactive or inconclusive. Potency is read from the fitted curve at half-maximal effect.
SMILES,MCF10A rereplic,KB-3-1 cytotox,KB-V1 cytotox,SW480 rerep,ELG1 repair inh
CCc1ccc(N2C(=O)CSC23C(=O)N(Cc2cccc(OC)c2)c2ccccc23)cc1 (stereo not drawn),x,u,10µM*,x,x
CCC(Sc1nc2sc(C(=O)OC)c(C)c2c(=O)n1N)C(=O)NCC1CCCO1 (stereo not drawn),-11%,i,16µM*,-7%,u
CCOc1ccc(-c2nnc3ccc(SCC(=O)Nc4nc5ccc(C)cc5s4)nn23)cc1,u,i,i,3%,8.2µM*
NS(=O)(=O)c1ccc(Sc2nc3ccccc3s2)c([N+](=O)[O-])c1,5.8µM*,i,u,-22%,18%
CC(C)CN1C(=O)C(=O)N(CC(=O)c2ccc3c(c2)CCCC3)C1=O,9%,i,16µM*,-1%,u
Cc1ccc(NC(=O)C2CCN(S(=O)(=O)c3ccc4c(c3)NC(=O)C(C)S4)CC2)cc1Cl (stereo not drawn),-9%,u,u,-3%,13µM*
CCC(=O)Nc1nnc(SCC(=O)Nc2ccc3c(c2)OCCO3)s1,u,u,i,-20%,-21%
O=c1oc2c(CN3CCN(CCO)CC3)c(O)ccc2cc1-c1ccccn1,8.2µM*,i,u,6.5µM*,11%
O=C(c1ccccc1)c1coc2c1C(=O)c1ccccc1C2=O,u,i,i,2%,u
Cc1sc2ncn(CC(=O)Nc3cccc(C(F)(F)F)c3)c(=O)c2c1S(=O)(=O)N1CCN(C)CC1,x,i,i,x,x
O=C1c2cccc3c2[C@@H](CCC3)CN1[C@@H]1CN2CCC1CC2,12%,x,x,14%,x
Nc1ncnc2c(C3OC(CO)C(O)C3O)c[nH]c12 (stereo not drawn),u,0.18µM*,0.29µM*,0.21µM*,x
Nc1nnc(-c2ccncc2)s1,2%,i,i,-3%,-18%
O=C(CSc1nncs1)N1c2ccccc2Sc2ccccc21,8.2µM*,i,u,21µM*,-28%
CCCc1cnc2c(c1SCC(=O)Nc1ccccc1F)c(=O)n(C)c(=O)n2C,x,i,i,x,x
OC1(c2ccccc2)CCN(Cc2ccccc2)C2CCCCC21 (stereo not drawn),11%,i,23µM*,-35%,-11%
O=C(c1cccs1)N1N=C(c2ccc(O)cc2)CC1c1ccccc1 (stereo not drawn),u,i,i,1%,-9%
CCn1c(CNc2nc3ccccc3n2C(C)C)nc2ccccc21,-4%,i,12µM*,-1%,0%
CSc1ccccc1NC(=O)Nc1ccc(F)c(Cl)c1,u,i,21µM*,-1%,u
CCCN(CCc1cccs1)[C@H]1CCc2c(O)cccc2C1,5%,x,x,9%,x
c1ccc(-c2ccc(-c3nc(-c4ccccn4)no3)cc2)cc1,-1%,13µM*,8.2µM*,1%,u
COc1cccc(CNC(=O)c2cc3c(cc2Cl)N2CCCCCC2=NS3(=O)=O)c1,0%,i,i,3%,-1%
CCN(CC)c1cc(C)c2cc(NC(=O)c3cccc(F)c3)ccc2n1,x,i,u,x,x
O=C(CN1CCN(c2cccc(C(F)(F)F)c2)CC1)N(C1CC1)C1CCS(=O)(=O)C1 (stereo not drawn),-1%,i,i,28%,-9%
CC1CCCCN1C(=O)c1cccc(NC2=C(Cl)C(=O)N(Cc3ccccc3)C2=O)c1 (stereo not drawn),23µM*,u,u,u,10µM*
CCOc1cc(C2c3c(oc4cc(C)c(Cl)cc4c3=O)C(=O)N2Cc2ccco2)ccc1O (stereo not drawn),u,u,1.8µM*,5%,u
